# In all, about 100,000 compounds went through this assay and about 620 (0.62%) were called active. The sample as a whole holds a higher share of actives than the screen did. Values without a mark were called inactive. How the source made its calls: active means z-score of 3 or more in at least 2 runs; inactive means the rest.
# Test: TAR RNA-Tat peptide displacers, HIV-1, primary screen, biochemical, FRET, FAM/TAMRA-labeled Tat (AID 1259389)
# Conditions: HIV-1 TAR RNA, Tat peptide displacement FRET; active compounds read high
row,SMILES,z-score
1,COc1cccc(C2CC(=O)N3CN(c4ccc(Br)cc4)CSC3=C2C#N)c1 (stereo unspecified),-2.72
2,Cc1ccc(-c2nc(CSCC(=O)NC3CC3)no2)cc1,0.42
3,COc1cc(C2OC(c3ccc(Br)cc3)=NN2C(C)=O)ccc1OC(C)=O (stereo unspecified),1.63
4,Nc1cc(=O)nc(SCc2ccccc2)n1Cc1ccco1,0.7
5,Cc1cc(C)cc(NC2c3ncccc3C(=O)N2c2ccccc2)c1 (stereo unspecified),-1.21
6,COc1ccc(-c2nn3c(-c4ccccc4)nnc3s2)cc1OC,21 (active)
7,COc1ccc(-c2nc3ccccc3[nH]2)cc1OC,2.05
8,O=C(CSc1nnc2scc(-c3ccccc3)n12)N1CCOCC1,0.4
9,CCSc1nc2c(c(=O)[nH]1)C(c1ccc(OC)c(Br)c1)CC(=O)N2 (stereo unspecified),1.43
10,CCc1ccc(C2CC(=O)Nc3c2c(C)nn3-c2nc3ccccc3[nH]2)s1 (stereo unspecified),1.63
11,O=C1C(=O)N(CCCN2CCOCC2)C(c2ccc(F)cc2)/C1=C(\O)c1ccc(F)cc1 (stereo unspecified),-0.23
12,CC1CCCCN1CCCNC(=O)c1noc2c1CCc1sccc1-2 (stereo unspecified),1.13
13,CCN(CC)C(=O)CCc1nc(CN2CCN(S(=O)(=O)c3cccs3)CC2)no1,-6.66
14,CN1C(C(=O)NCc2ccccc2)=CC(c2ccc3c(c2)OCO3)=NS1(=O)=O,3.21 (active)
15,CCC1CN(C(=O)Nc2ccccc2)c2ccccc2O1 (stereo unspecified),1.11
16,Cc1nn(C)c(C)c1CNS(=O)(=O)c1ccc2c(c1)oc(=O)n2C,0.45
17,CSc1cccc(NC(=O)N2c3ccccc3NC3=C(C(=O)CCC3)C2c2ccco2)c1 (stereo unspecified),0.6
18,Cc1ccc(Nc2ncnc3c2cnn3C)c(C)c1,0.03
19,Brc1ccccc1C1Nc2cccc3cccc(c23)N1,5.65 (active)
20,O=S(=O)(c1ccc(C2Nc3ccc(Cl)cc3C3C=CCC32)cc1)N1CCOCC1 (stereo unspecified),-2.45
21,O=C1c2ccc(O)cc2O[C@H](c2cc(O)c(O)c(O)c2)[C@H]1O,9.31 (active)
22,Nc1ccc(-c2cc(=O)n3[nH]cnc3n2)cc1,10.6 (active)

row,SMILES,z-score
1,Oc1ccc(-c2csc(Nc3cccnc3)n2)cc1,-0.3
2,CN(C)CCCNc1cc(N2CCN(c3ccccc3F)CC2)c2noc3c2c1C(=O)c1ccccc1-3,5.01 (active)
3,O=C(c1ccccc1)c1ccc2nc(NCCCO)c3nncn3c2c1,-1.78
4,CC1CCC(NC(=O)C2(C)Cn3c(cc4occc43)C(=O)N2c2ccc(Cl)cc2)CC1 (stereo unspecified),5.26 (active)
5,CCOc1ccc(C2CC(=O)N3CN(c4ccc(OC)cc4OC)CSC3=C2C#N)cc1OC (stereo unspecified),-4.55
6,CN1C(C(=O)N2CCCc3ccccc32)=CC(c2ccc3c(c2)OCO3)=NS1(=O)=O,2.14
7,COC(=O)C(=O)c1c(-c2ccc(Br)cc2)[nH]c2ccccc12,1.05
8,O=c1ccc2cc(S(=O)(=O)N3CCN(C4CCCCC4)CC3)ccc2[nH]1,18.9 (active)
9,Cc1ccn2c(=O)c(C(=O)NCCCOC(C)C)c(O)nc2c1,0.76
10,CCc1ccc(Nc2nn3c(=O)c4cc5c(cc4nc3s2)OCO5)cc1,3.98
11,CCNC(=O)C1=CC(c2cccs2)=NS(=O)(=O)N1C,1.38
12,CC1Sc2ccc(S(=O)(=O)N(C)c3ccc(Br)cc3)cc2NC1=O (stereo unspecified),1.17
13,O=C(Nc1nc2nc(-c3ccccc3)cc(=O)n2[nH]1)C1CC1,2.82
14,CCOC(=O)C1=C(C)NC2=C(C(=O)C(C(=O)OC)C(C)C2)C1c1ccc(C)s1 (stereo unspecified),1.89
15,CCN(c1cccc(C)c1)c1c(-c2ccc(C)c(C)c2)c(=O)c1=O,1.19
16,COc1ccc(Cl)cc1N1CC(O)=C(c2nc3ccccc3n2C)C1=N,0.34
17,CCCC(=O)Nc1ccc2nc(SCc3cc(=O)n4nc(C)sc4n3)sc2c1,0.47
18,Cc1[nH]c2ccccc2c1C(=O)C(=O)N(C)c1ccccc1,-0.5
19,O=C(CSc1nnc(-c2cccnc2)n1-c1ccccc1)c1ccc(F)cc1,1.26
20,O=C(Nc1ccccc1Br)c1cnn(-c2ccccc2)c1-n1cccc1,1.05
21,Cc1cc(NS(=O)(=O)c2ccc3[nH]c(=O)ccc3c2)ccc1Br,3.75 (active)
22,Cc1cc2c3c([nH]c2cc1S(=O)(=O)Nc1ccccc1F)CC(C)(C)CC3=O,0.08

row,SMILES,z-score
1,COc1ccccc1N1CCN(Cc2cc(=O)n3nc(C4CCCCC4)sc3n2)CC1,0.09
2,CC1CCCC(NC(=O)C2(C)Cn3c(cc4occc43)C(=O)N2Cc2ccc3c(c2)OCO3)C1C (stereo unspecified),6.96 (active)
3,CCCCN(C)S(=O)(=O)c1cc(-c2cc(C)no2)ccc1CC,2.74
4,Cc1c(C(=O)N2CCC(C)CC2)c(S(=O)(=O)N2CCN(C3CCCCC3)CC2)c(C)n1C,1.14
5,Cc1cccc(C(=O)OCc2cc(=O)n3nc(C)sc3n2)c1,-0.36
6,O=C(NCc1ccc2c(c1)OCO2)C(=O)c1c[nH]c2ccccc12,-0.39
7,Cn1cc(NC(=O)Nc2cccc(Cl)c2)c2ccccc2c1=O,-0.05
8,CCCCn1c(=O)[nH]c(=O)c2sc(N)nc21,0.78
9,CSc1nnc(-c2nonc2NC(C)=O)n1C,0.81
10,COc1cc(NC(=O)NCC2CCCO2)cc2sc(NS(=O)(=O)c3ccccc3)nc12 (stereo unspecified),0.36
11,CCNc1nc(NCCN(C)C)nc2c1cnn2C,1.49
12,CCOc1ccccc1NS(=O)(=O)c1cc2c3c(c1)C(C)C(=O)N3CCC2 (stereo unspecified),2.12
13,Cc1nc2c3cccnc3nn2c(C)c1CCC(=O)NC1CCCCC1,0.03
14,COc1cc(Br)c(CCn2c(=O)[nH]c(=O)c3sc(N)nc32)cc1OC,28.5 (active)
15,CNC(=O)c1c(NC(=O)CCSc2ccccc2)sc2c1CCC2,0.4
16,COc1cccc(-c2n[nH]c3c2C(c2cccs2)NC3=O)c1 (stereo unspecified),0.03
17,O=S(=O)(c1ccc(Cl)cc1)N(Cc1nc(-c2ccccc2)no1)C1CCCCC1,-0.39
18,O=C(O)c1ccc2c(=O)[nH]c3c(C(=O)NC4CCCCC4)sc(=S)n3c2c1,10.3 (active)
19,Cc1noc2ncnc(N3CCCC(C(=O)Nc4ccccn4)C3)c12 (stereo unspecified),0.85
20,C=CCSc1ncc(Cl)c(C(=O)Nc2c(C(=O)Nc3ccc(OC)cc3)oc3ccccc23)n1,1.45
21,Cc1ccc(-c2nnc3sc(-c4ccccn4)nn23)cc1,1.2
22,O=C1c2ccccc2S(=O)(=O)N1Cc1nnnn1-c1ccccc1,2.08

# From PubChem BioAssay AID1259389 (Center for Chemical Genomics, University of Michigan, 2018)
